According to the supplement of paper PMC10849652:
The full data set covers some 8,800 targets. This sample favours those with a hit. About 0.5% of all pairs of compound and target were hits.

Experiments:
Experiment in all cases: log2 fold change, soluble protein after heating vs DMSO (PISA); higher = thermal stabilisation; K562 lysate, 10 uM; active = over 0.2 and 3.5 SD of the protein, either way, in both replicates (recomputed)
[1] = compound: CS(=O)(=O)CCNCc1ccc(-c2ccc3ncnc(Nc4ccc(OCc5cccc(F)c5)c(Cl)c4)c3c2)o1 [lapatinib]
How it was run: (§1)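 Values give the log-two fold change in thermal stability against solvent controls, from duplicates. Crude K562 extract at 1 mg/mL protein, made by dounce homogenisation in PBS pH 7.4 with 1 mM MgCl2, was treated with 10 μM compound for 30 min. After 3 min heating across 48°C-58°C, aliquots were pooled, adjusted to 0.5% NP-40 at 4°C and centrifuged at 21,000xg for 90 min. The supernatant was measured by TMTpro 16plex LC-MS/MS with channel sums equalised.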

[2] = compound: CS(=O)(=O)N1CCN(Cc2cc3nc(-c4cccc5[nH]ncc45)nc(N4CCOCC4)c3s2)CC1 [pictilisib]
How it was run: as §1

[3] = compound: C[C@@H](Oc1cc(-c2cnn(C3CCNCC3)c2)cnc1N)c1c(Cl)ccc(F)c1Cl [crizotinib]
How it was run: as §1

[4] = compound: C[C@H](C1=CC=C(C=C1)C(=O)NC2=C3C=CNC3=NC=C2)N
How it was run: as §1

[5] = compound: C[C@H](Nc1ncnc2nc[nH]c12)c1cc2cccc(Cl)c2c(=O)n1-c1ccccc1 [duvelisib]
How it was run: as §1

[6] = compound: Cc1cc(Nc2cc(CN3CCOCC3)c3nc(C)c(Cc4ccc(Cl)cc4F)n3n2)n[nH]1 [gandotinib]
How it was run: as §1

[7] = compound: Cc1cc(Nc2cc(N3CCN(C)CC3)nc(Sc3ccc(NC(=O)C4CC4)cc3)n2)n[nH]1 [tozasertib]
How it was run: as §1

[8] = compound: Cc1ccc(-n2nc(C(C)(C)C)cc2NC(=O)Nc2ccc(OCCN3CCOCC3)c3ccccc23)cc1 [doramapimod]
How it was run: as §1

[9] = compound: Cc1ccc(NC(=O)c2ccc(CN3CC[C@H](N(C)C)C3)c(C(F)(F)F)c2)cc1Nc1nccc(-c2cncnc2)n1 [bafetinib]
How it was run: as §1

[10] = compound: Cc1cccc(CC(=O)N2CCc3c2ccc(-c2cn(C)c4ncnc(N)c24)c3F)n1
How it was run: as §1

[11] = compound: Cc1cn(-c2cc(NC(=O)c3ccc(C)c(Nc4nccc(-c5cccnc5)n4)c3)cc(C(F)(F)F)c2)cn1 [nilotinib]
How it was run: as §1

[12] = compound: Cc1nc(Nc2n[nH]c3c2CN(C(=O)N[C@H](CN(C)C)c2ccccc2)C3(C)C)c2sccc2n1
How it was run: as §1

[13] = compound: Cc1nc(Nc2ncc(C(=O)Nc3c(C)cccc3Cl)s2)cc(N2CCN(CCO)CC2)n1 [dasatinib]
How it was run: as §1

[14] = compound: Cc1ncc(-c2ccnc(Nc3ccc(S(C)(=O)=O)cc3)n2)n1C(C)C
How it was run: as §1

[15] = compound: Cn1cc(-c2ccc3c(c2)CCN3C(=O)Cc2cccc(C(F)(F)F)c2)c2c(N)ncnc21
How it was run: as §1

[16] = compound: Cn1cc(CNCC2CCN(c3ncc(C(=O)NO)cn3)CC2)c2ccccc21 [quisinostat]
How it was run: as §1

[17] = compound: Cn1cncc1[C@@](N)(c1ccc(Cl)cc1)c1ccc2c(c1)c(-c1cccc(Cl)c1)cc(=O)n2C [tipifarnib]
How it was run: as §1

[18] = compound: NC(=O)Nc1cc(-c2cccc(F)c2)sc1C(=O)N[C@H]1CCCNC1
How it was run: as §1

[19] = compound: NC(=O)c1cnc(N[C@@H]2CCCC[C@@H]2N)nc1Nc1cccc(-n2nccn2)c1
How it was run: as §1

[20] = compound: NC1(c2ccc(-c3nc4ccn5c(=O)[nH]nc5c4cc3-c3ccccc3)cc2)CCC1
How it was run: as §1

Measured: log2 fold change

COTL1 (UniProt Q14019)
UniProt Q14019, sequence (Q14019 whole entry, looked up): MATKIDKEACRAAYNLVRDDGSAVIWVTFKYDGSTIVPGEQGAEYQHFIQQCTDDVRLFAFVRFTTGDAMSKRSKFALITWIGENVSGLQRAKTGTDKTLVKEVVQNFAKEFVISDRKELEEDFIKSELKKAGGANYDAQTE
inactive: [1] 0.007 | [2] 0.016 | [3] 0.045 | [4] 0.245 | [5] -0.009 | [6] -0.062 | [7] 0.024 | [8] -0.044 | [9] 0.102 | [10] -0.122 | [11] 0.021 | [12] 0.003 | [13] 0.024 | [14] 0.031 | [15] 0.023 | [16] 0.017 | [17] 0.055 | [18] -0.075 | [19] -0.028 | [20] -0.011

CNOT2 (UniProt Q9NZN8)
UniProt Q9NZN8, sequence (Q9NZN8 whole entry, looked up): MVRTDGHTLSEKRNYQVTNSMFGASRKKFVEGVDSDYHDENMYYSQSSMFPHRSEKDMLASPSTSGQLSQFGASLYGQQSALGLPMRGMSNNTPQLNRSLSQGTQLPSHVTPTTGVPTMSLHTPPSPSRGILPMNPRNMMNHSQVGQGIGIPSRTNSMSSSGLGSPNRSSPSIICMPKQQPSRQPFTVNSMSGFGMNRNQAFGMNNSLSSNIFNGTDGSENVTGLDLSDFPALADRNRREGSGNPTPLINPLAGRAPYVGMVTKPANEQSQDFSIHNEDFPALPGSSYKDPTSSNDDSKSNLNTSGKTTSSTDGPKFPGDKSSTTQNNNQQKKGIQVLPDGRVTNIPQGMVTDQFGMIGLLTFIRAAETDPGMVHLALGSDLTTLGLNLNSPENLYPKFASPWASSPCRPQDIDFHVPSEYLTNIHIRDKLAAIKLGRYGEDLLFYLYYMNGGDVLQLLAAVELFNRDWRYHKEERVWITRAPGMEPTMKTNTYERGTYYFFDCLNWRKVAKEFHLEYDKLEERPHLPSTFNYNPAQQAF
inactive: [1] -0.027 | [2] -0.014 | [3] -0.023 | [4] 0.111 | [5] -0.008 | [6] -0.093 | [7] 0.001 | [8] -0.01 | [9] 0.024 | [10] -0.005 | [11] 0.013 | [12] -0.011 | [13] -0.024 | [14] 0.009 | [15] -0.018 | [16] -0.026 | [17] -0.074 | [18] 0.024 | [19] 0.02 | [20] -0.001

DNAJC5 (UniProt Q9H3Z4)
UniProt Q9H3Z4, sequence (Q9H3Z4 whole entry, looked up): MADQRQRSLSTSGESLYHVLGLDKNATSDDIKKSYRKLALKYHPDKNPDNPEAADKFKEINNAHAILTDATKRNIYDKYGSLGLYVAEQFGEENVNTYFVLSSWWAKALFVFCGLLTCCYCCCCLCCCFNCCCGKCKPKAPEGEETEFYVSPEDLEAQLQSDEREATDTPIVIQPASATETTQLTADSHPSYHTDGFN
inactive: [1] -0.021 | [2] 0.075 | [3] 0.007 | [5] -0.041 | [6] 0.161 | [7] -0.054 | [8] 0.023 | [9] -0.144 | [11] -0.136 | [12] -0.043 | [13] -0.002 | [14] 0.008 | [15] -0.029 | [16] -0.05 | [17] 0.043 | [18] -0.045 | [19] 0.062 | [20] 0.024
active: [4] -0.377 | [10] 0.334

CUEDC2 (UniProt Q9H467)
UniProt Q9H467, sequence (Q9H467 whole entry, looked up): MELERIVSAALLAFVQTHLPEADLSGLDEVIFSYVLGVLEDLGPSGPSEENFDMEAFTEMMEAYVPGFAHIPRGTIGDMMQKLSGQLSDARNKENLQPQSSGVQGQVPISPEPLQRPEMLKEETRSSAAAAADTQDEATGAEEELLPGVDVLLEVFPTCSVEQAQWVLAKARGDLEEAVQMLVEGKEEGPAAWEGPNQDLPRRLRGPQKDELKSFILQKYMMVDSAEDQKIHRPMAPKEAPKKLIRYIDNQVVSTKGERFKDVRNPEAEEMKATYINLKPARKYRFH
active: [4] 0.528
inactive: [1] 0.018 | [2] -0.119 | [3] 0.001 | [5] -0.009 | [6] -0.026 | [7] -0.055 | [8] 0.022 | [9] -0.073 | [10] -0.082 | [11] -0.038 | [12] 0.055 | [13] 0.015 | [14] 0.028 | [15] 0.009 | [16] -0.046 | [17] 0.009 | [18] -0.012 | [19] -0.021 | [20] 0.016

DICER1 (UniProt Q9UPY3)
UniProt Q9UPY3, sequence (Q9UPY3 whole entry, looked up): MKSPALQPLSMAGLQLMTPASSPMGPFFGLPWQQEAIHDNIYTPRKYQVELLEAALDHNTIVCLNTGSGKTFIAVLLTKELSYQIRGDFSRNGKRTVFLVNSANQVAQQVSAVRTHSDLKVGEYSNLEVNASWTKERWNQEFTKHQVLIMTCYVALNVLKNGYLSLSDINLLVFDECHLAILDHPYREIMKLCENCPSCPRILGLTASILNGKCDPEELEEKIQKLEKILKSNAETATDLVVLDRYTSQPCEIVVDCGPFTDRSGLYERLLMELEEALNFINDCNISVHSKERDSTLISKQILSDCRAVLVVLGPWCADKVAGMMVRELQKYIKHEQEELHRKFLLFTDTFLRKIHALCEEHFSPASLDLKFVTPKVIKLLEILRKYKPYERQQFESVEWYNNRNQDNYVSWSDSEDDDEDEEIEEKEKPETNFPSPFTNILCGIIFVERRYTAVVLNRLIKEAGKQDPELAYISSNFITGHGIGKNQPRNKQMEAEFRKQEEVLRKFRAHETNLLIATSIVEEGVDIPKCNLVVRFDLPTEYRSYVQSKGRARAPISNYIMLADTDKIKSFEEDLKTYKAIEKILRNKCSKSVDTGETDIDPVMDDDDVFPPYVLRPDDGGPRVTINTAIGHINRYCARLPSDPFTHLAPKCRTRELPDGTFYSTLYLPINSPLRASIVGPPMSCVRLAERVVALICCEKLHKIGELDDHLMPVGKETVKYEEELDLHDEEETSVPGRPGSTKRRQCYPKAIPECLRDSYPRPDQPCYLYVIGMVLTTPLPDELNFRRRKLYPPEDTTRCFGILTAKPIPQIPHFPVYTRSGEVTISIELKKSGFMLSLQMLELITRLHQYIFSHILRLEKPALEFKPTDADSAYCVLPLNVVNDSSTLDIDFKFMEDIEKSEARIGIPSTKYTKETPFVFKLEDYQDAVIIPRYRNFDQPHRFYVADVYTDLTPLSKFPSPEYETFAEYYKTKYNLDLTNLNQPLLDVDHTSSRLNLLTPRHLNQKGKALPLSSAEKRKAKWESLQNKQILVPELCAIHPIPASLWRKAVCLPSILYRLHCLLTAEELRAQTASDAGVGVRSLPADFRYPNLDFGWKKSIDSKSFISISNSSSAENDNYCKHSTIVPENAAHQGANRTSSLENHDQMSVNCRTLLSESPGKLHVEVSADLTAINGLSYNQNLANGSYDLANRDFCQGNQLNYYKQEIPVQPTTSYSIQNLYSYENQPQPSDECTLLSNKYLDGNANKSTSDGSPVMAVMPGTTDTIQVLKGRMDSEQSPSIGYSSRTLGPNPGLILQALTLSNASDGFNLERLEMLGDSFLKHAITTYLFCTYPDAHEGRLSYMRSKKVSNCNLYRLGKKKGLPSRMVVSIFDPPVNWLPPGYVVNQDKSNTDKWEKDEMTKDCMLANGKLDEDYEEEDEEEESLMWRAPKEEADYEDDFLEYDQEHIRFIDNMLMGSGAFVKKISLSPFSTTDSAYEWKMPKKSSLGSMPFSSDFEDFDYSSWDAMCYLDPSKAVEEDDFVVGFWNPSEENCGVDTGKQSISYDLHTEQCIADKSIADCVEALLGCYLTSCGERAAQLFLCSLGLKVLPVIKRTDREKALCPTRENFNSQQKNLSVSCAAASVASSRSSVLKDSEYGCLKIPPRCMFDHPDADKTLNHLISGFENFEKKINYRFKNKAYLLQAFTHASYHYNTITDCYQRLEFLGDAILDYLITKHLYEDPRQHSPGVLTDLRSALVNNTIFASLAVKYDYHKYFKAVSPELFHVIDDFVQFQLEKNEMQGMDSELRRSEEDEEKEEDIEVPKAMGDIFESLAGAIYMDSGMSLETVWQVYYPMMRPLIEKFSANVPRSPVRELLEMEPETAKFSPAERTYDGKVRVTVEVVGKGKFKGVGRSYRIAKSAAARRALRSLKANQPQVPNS
inactive: [1] -0.02 | [2] -0.071 | [3] -0.075 | [4] -0.075 | [5] -0.05 | [6] 0.02 | [7] 0.035 | [8] 0.039 | [9] -0.11 | [10] 0.084 | [11] 0.014 | [12] -0.014 | [13] -0.005 | [14] 0.045 | [15] -0.03 | [16] -0.072 | [17] 0 | [18] 0.051 | [19] 0.045 | [20] -0.068

COG6 (UniProt Q9Y2V7)
UniProt Q9Y2V7, sequence (Q9Y2V7 whole entry, looked up): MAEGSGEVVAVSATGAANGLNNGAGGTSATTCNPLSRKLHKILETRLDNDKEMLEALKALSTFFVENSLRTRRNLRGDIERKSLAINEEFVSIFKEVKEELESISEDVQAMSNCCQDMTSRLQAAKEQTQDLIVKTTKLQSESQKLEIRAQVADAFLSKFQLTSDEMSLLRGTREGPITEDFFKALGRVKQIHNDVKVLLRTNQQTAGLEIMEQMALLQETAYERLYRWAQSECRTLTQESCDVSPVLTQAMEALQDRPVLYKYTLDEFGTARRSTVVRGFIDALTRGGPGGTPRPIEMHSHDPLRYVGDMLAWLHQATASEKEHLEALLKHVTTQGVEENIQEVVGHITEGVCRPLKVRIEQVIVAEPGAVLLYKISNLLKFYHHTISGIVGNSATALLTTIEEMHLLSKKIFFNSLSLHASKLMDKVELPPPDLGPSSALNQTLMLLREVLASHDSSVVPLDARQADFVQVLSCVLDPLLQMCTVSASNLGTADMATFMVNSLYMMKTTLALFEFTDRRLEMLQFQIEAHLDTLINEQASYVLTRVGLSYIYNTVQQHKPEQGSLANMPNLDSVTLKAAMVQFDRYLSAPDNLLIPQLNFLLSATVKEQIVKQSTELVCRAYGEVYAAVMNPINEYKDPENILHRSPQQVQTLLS
inactive: [1] 0.012 | [2] -0.019 | [3] -0.104 | [4] -0.137 | [5] 0.014 | [6] -0.115 | [7] -0.011 | [8] 0.037 | [9] -0.071 | [10] 0.142 | [11] 0.004 | [12] 0.038 | [13] -0.085 | [14] -0.041 | [15] -0.005 | [16] -0.068 | [17] -0.045 | [18] -0.016 | [19] -0.008 | [20] -0.06

DIAPH1 (UniProt O60610)
inactive: [1] -0.007 | [2] 0.014 | [3] 0.004 | [4] 0.06 | [5] -0.006 | [6] -0.063 | [7] 0.004 | [8] -0.003 | [9] -0.001 | [10] -0.021 | [11] -0.003 | [12] -0.009 | [13] -0.019 | [14] -0.009 | [15] 0.006 | [16] -0.006 | [17] -0.006 | [18] -0.006 | [19] 0.002 | [20] 0.008

DHFR (UniProt P00374)
UniProt P00374, sequence (P00374 whole entry, looked up): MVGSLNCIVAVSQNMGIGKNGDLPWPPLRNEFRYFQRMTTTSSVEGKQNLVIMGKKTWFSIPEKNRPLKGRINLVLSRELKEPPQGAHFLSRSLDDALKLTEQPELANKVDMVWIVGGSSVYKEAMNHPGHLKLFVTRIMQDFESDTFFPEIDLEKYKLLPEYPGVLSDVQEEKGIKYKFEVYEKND
inactive: [1] -0.012 | [2] -0.069 | [3] -0.054 | [4] 0.04 | [5] -0.015 | [6] -0.099 | [7] 0.022 | [8] 0.011 | [9] -0.047 | [10] -0.077 | [11] 0.023 | [12] -0.041 | [13] -0.091 | [14] 0.019 | [15] 0.073 | [16] -0.009 | [17] -0.012 | [18] 0.039 | [19] -0.129 | [20] -0.04

DNAH5 (UniProt Q8TE73)
inactive: [1] 0.043 | [2] -0.005 | [5] -0.051 | [6] 0.181 | [9] -0.047 | [10] 0.175 | [11] -0.029 | [12] -0.036 | [13] -0.072 | [14] -0.013 | [15] -0.156 | [17] -0.128 | [19] -0.073 | [20] -0.049
active: [4] -0.422

CSDE1 isoform 3 (UniProt O75534)
UniProt O75534, sequence (O75534 whole entry, looked up): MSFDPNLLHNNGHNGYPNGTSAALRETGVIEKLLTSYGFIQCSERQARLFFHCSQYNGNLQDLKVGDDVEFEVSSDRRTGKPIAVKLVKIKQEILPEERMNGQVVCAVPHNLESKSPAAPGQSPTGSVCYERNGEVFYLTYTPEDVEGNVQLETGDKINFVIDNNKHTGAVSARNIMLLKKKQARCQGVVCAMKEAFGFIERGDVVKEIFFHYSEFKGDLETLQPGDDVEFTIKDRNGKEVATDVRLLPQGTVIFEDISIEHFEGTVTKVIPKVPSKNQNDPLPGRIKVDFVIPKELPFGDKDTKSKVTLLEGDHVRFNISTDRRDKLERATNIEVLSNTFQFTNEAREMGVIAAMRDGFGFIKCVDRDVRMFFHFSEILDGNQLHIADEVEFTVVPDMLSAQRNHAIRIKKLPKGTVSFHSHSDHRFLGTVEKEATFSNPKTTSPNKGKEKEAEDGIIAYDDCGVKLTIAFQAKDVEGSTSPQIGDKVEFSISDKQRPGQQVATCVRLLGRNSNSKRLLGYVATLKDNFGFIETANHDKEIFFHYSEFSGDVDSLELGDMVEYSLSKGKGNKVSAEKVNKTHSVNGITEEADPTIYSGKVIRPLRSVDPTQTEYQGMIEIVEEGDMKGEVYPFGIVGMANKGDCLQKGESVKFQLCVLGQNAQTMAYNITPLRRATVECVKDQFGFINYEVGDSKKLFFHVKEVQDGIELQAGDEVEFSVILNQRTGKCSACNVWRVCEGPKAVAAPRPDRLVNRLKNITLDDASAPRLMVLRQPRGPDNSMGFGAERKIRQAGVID
inactive: [1] 0.184 | [2] -0.141 | [3] -0.179 | [4] 0.139 | [6] -0.043 | [8] 0.055 | [9] 0.126 | [10] -0.058 | [11] 0.064 | [12] -0.135 | [14] 0.016 | [16] 0.022 | [17] -0.02 | [18] -0.085 | [19] -0.021

CLIC2 (UniProt O15247)
UniProt O15247, sequence (O15247 whole entry, looked up): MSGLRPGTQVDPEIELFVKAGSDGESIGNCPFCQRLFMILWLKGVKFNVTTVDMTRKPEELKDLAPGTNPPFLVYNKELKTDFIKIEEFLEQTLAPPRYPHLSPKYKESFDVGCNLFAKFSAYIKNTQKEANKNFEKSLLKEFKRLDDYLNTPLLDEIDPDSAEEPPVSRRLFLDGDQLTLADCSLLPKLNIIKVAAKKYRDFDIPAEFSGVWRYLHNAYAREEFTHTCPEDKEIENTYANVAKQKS
inactive: [1] -0.057 | [3] -0.002 | [4] -0.037 | [5] -0.039 | [6] -0.015 | [7] -0.016 | [8] -0.022 | [9] -0.009 | [10] 0.005 | [11] 0.029 | [12] -0.032 | [13] -0.017 | [14] 0.004 | [15] -0.022 | [16] -0.019 | [17] -0.024 | [18] 0.023 | [19] 0.004 | [20] -0.005

CLUH (UniProt O75153)
inactive: [1] -0.014 | [3] -0.057 | [4] -0.012 | [5] 0.147 | [6] 0.004 | [7] -0.005 | [8] -0.007 | [9] -0.044 | [10] 0.032 | [11] 0.009 | [12] 0.075 | [13] -0.025 | [14] -0.007 | [15] 0.002 | [16] -0.043 | [17] 0.007 | [18] 0.039 | [19] -0.006 | [20] 0.004
